This excerpt belongs to a sample that is enriched for hits.
CBX7 inh = CBX7 inhibition, primary AlphaScreen; AlphaScreen His6-CBX7 / biotin-H3K27me3 peptide binding; hits give low values; 66,000 tested, 1.1% active; normalised signal (fraction of DMSO) (no concentration beside the values); O95931; in the data active means normalised signal below about 0.5
Target sequence (O95931 whole entry, looked up): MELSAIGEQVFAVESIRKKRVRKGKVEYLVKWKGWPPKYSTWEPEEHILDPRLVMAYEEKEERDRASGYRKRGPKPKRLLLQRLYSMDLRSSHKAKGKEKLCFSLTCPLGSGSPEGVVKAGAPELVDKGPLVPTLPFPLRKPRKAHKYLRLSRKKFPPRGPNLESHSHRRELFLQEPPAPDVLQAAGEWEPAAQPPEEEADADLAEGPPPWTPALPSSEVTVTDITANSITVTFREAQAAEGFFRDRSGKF
Starred values were filed as active, the others as inactive; ! = repeats disagree.

SMILES	CBX7 inh
CCOC(=O)c1cnc2c(C)cccc2c1Nc1ccc(F)cc1	1.3
CCCCOCC(O)CN1CCN(C(C)=O)CC1 (centres undefined)	1.1
CCn1c(C(=O)N2CCC(C(=O)N3CCN(c4cccc(C)c4)C(C)C3)CC2)cc2sccc21 (centres undefined)	0.44*
CC1CCc2cc(F)ccc2N1C(=O)CCCN1C(=O)c2cccnc2C1=O (centres undefined)	0.47*
COc1cccc(OCC(O)CN2CCOCC2)c1 (centres undefined)	1.1
Cc1cccn2c(Nc3ccccc3)c(-c3ccccn3)nc12	0.87
COc1cccc(NC(=O)C2CCCN(S(=O)(=O)c3c(C)noc3C)C2)c1 (centres undefined)	1
N#Cc1nc(COc2ccccc2F)oc1N1CCCC1	0.88
CCOc1ccccc1CNC(=O)c1cc(-c2cccs2)nc2ccccc12	1.1
CCCCOc1ccc(-c2nc3c(C(=O)OC)c[nH]n3c2NC2CCCCCC2)cc1	0.21*
CN(C(=O)Cn1ncc2c1-c1ccccc1OC2)c1cccc(Cl)c1	0.98
COc1ccc(-c2nc3nc(C)cc(C)n3c2Nc2cccc(C)c2)cc1	1.2
COc1ccc(C(=O)NCCc2c(C)[nH]c3ccc(OCc4ccccc4)cc23)cc1OC	0.52
COc1cccc(-c2nc(C(=O)NCCc3ccc(OC)c(OC)c3)c(C)o2)c1	0.97
CC(=O)Nc1ccc(NS(=O)(=O)c2ccc3[nH]cc(C(=O)O)c(=O)c3c2)cc1	0.66
CCN(Cc1ccccc1)C(=O)c1ccc(CNc2c(N3CCOCC3)c(=O)c2=O)cc1	1.3
CCN(c1ccccc1)S(=O)(=O)c1ccc(C(=O)Nc2nnc(C)o2)cc1	0.052*
CCN(CCCNC(=O)CC1Oc2ccccc2NC1=O)Cc1ccccc1 (centres undefined)	1
COc1cccc(CNc2sc3c(c2C(=O)Nc2cc(OC)ccc2OC)CCCC3)c1	0.77
O=C(CSc1nnc(-c2ccccc2F)o1)Nc1nc(-c2ccccc2)cs1	1
O=[N+]([O-])c1ccc(-c2nc(-c3ccccc3)c(-c3ccc(F)cc3)[nH]2)cc1	0.66
Cn1c(=O)n(CC(=O)Nc2nn(-c3ccccc3)nc2C(N)=O)c2ccccc21	1.1
CCCCN(CCCC)S(=O)(=O)c1ccc(C(=O)Nc2nc(-c3ccccn3)cs2)cc1	0.93
COC(=O)c1c[nH]n2c(NC3CCCC3)c(-c3ccc(OC)cc3)nc12	0.11*
CCOC(=O)N1CCC(Nc2c(NCc3ccccn3)c(=O)c2=O)CC1	0.82
SMILES	CBX7 inh
COc1ccc(CN2C(=O)c3cccnc3C2Nc2cc(Cl)c(OC)cc2OC)cc1 (centres undefined)	0.073*
CCCS(=O)(=O)N1CCC(C(=O)NCc2cccc(OC)c2)CC1	0.99
O=C(c1ccc(CNc2c(N3CCCCC3)c(=O)c2=O)cc1)N1CCCCC1	1
Cc1[nH]c2ccccc2c1CCn1c(N)cc(=O)[nH]c1=O	1
Cc1ccccc1NCc1nc2ccccc2n1Cc1ccccc1	0.42*
Cc1ccc(-c2csc(Nc3ccccc3Cl)n2)cc1	1
CC(NS(=O)(=O)c1ccc(F)cc1)C(c1cccs1)N1CCN(C)CC1 (centres undefined)	1
O=C(Nc1ccccc1Cl)c1ccc2c3c(onc13)-c1ccccc1C2=O	1
COc1ccc(OC)c(NC(=O)CSc2nccn2-c2ccccc2)c1	0.76
COc1ccc(NC(=O)Cn2cc(S(=O)(=O)c3ccccc3)c(=O)c3cc(OC)ccc32)cc1	0.8
COc1cc(OC)cc(-c2nnc(NC(=O)c3ccc(S(=O)(=O)N(C)C)cc3)o2)c1	0.73
CCOc1cc(O)c(-c2n[nH]c(C)c2Oc2ccccc2)cc1CC	0.75
O=C1CC(c2nc3ccccc3n2CCOc2ccccc2Cl)CN1Cc1ccccc1 (centres undefined)	0.83
CC(C)c1ccc2oc(-c3ccc(NC(=O)c4ccccc4Cl)cc3)nc2c1	1
COc1ccc(-n2c3c(cc(C(=O)Nc4cc(OC)ccc4OC)c2=O)C(=O)CC(C)(C)C3)cc1	1.1
Cc1ccc(N(C)C(=O)c2cnc(N3CCN(c4ncccn4)CC3)c3ccccc23)cc1C	1
CCCCN(CCCC)S(=O)(=O)c1ccc(C(=O)Nc2nnc(COC)o2)cc1	0.16*
COc1ccc(C(=O)c2cn(Cc3ccc(C)cc3)c3ccccc3c2=O)cc1	0.54
COC(=O)c1c(NC(=O)c2ccccc2Cl)sc2c1CCCCC2	1.4
CCOc1ccc(NC(=O)NCCN2CCc3ccccc3C2)cc1	0.87
Cn1c(=N)n(CC(O)COc2ccc(Cl)cc2Cl)c2ccccc21 (centres undefined)	1
CNC(=O)COc1ccc(Nc2nnc(-c3ccc(C)c(S(=O)(=O)N(C)C)c3)c3ccccc23)cc1	0.7
CCOc1ccc(Nc2nc(-c3sc(NC(=O)c4ccccc4)nc3C)cs2)cc1	0.42*
Cc1ccc(Nc2nc(-c3ccc(Cl)cc3)cs2)cc1C	0.77
O=C1CC(c2ccc(Cl)c(Cl)c2)c2cc3c(cc2N1)CCC3 (centres undefined)	1.1
SMILES	CBX7 inh
FC(F)(F)c1ccc2nc(-c3ccccc3)c(-c3ccccc3)nc2c1	1.2
O=C(CN1C(=O)CCSc2ccccc21)NCCN1CCOCC1	1
CCCn1cnc2cc(NCc3ccc(Br)cc3)ccc21	0.33*
COCCn1cc(C(=O)Nc2ccccc2OC)c2c3ccccc3n(C)c2c1=O	1
Cc1ccc(-n2cc(-c3ccc4c(c3)OCO4)nc2SCC(=O)Nc2ccccc2)cc1	0.81
COCCCNC(=O)CSc1nc(-c2cccc(OC)c2)[nH]c1-c1ccc(OC)cc1	0.98
CCOc1ccc(-n2cc(C(=O)NCCN3CCOCC3)c3cc(OC)c(OC)cc3c2=O)cc1	1.2
CCOc1ccc(S(=O)(=O)c2cn(Cc3ccc(Cl)cc3)c3ccc(OC)cc3c2=O)cc1	1.1
COc1ccc(NCC(O)Cn2c3ccccc3c3ccccc32)cc1 (centres undefined)	0.45*
COc1ccc(S(=O)(=O)NCCc2c(C)[nH]c3ccc(Br)cc23)cc1	0.87
CCOc1ccccc1C1CC(=O)Nc2cc(OC)cc(OC)c21 (centres undefined)	1.1
OC1(c2ccc3c(c2)c2c4n3CCN(Cc3ccccc3)C4CCC2)CCCC1 (centres undefined)	0.37*
CCc1ccc2oc(-c3ccc(NC(=O)c4ncn[nH]4)cc3)nc2c1	0*
Cc1ccccc1NCc1nc2ccccc2n1C	1
COc1ccccc1NC(=O)Cn1cnc2sc(C(=O)Nc3cc(C)ccc3OC)c(C)c2c1=O	1.3
CCC(C(=O)Nc1c(-c2ccc(OC)cc2)nc2cc(C)ccn12)c1ccccc1 (centres undefined)	0.89
Cc1ccccc1OCc1nc(C#N)c(NCc2ccc3c(c2)OCO3)o1	0.91
CCc1nnc(NC(=O)c2ccc(S(=O)(=O)N3CC(C)CC(C)C3)cc2)o1 (centres undefined)	0.7
Clc1ccc(Nc2c(-c3ccccn3)nc3cnccn23)cc1	0.8
CC1CCN(c2nc3nonc3nc2Nc2ccc3c(c2)OCO3)CC1	0.94
CCOc1ccc(NC(=O)NCCCN2CCN(c3ccccc3F)CC2)cc1	1.2
COc1ccccc1C(=O)N1CC(=O)Nc2ccc(F)cc2C1c1ccccc1 (centres undefined)	1.1
CCCCN(CC)C(=O)c1cc2c(-c3ccc(OC)c(OC)c3)nn(C)c2s1	0.95
COc1ccc(CNc2nc(SCC(=O)Nc3cc(C)[nH]n3)nc3ccccc23)cc1	0.37*
CCN(CC)c1ccc(Nc2nc(-c3c(C)nc4ncccn34)cs2)cc1	0.33*
c1ccc(Oc2ccc(-c3[nH]c(-c4ccccc4)nc3-c3ccccc3)cc2)cc1	0.47*

Assay outcomes (PubChem)
